Measurements taken from the supplement of paper PMC11732987, “Enantioselective OTUD7B fragment discovery through chemoproteomics screening and high-throughput optimisation” (Communications Chemistry, 2025).

Key:
Test in all cases: log2 ratio of Biotin-Ahx-Ub-VS probe labelling (fragment/DMSO); higher = less target engagement (more negative = stronger competition), active = hit call of the paper (q ≤ 0.05, log2 ratio ≤ -1)
Details in all cases: compound concentration: 200 uM; treatment time: 3 h
[1] = target: T1, ALG13 (UniProt Q9NP73)
T1 sequence (whole entry): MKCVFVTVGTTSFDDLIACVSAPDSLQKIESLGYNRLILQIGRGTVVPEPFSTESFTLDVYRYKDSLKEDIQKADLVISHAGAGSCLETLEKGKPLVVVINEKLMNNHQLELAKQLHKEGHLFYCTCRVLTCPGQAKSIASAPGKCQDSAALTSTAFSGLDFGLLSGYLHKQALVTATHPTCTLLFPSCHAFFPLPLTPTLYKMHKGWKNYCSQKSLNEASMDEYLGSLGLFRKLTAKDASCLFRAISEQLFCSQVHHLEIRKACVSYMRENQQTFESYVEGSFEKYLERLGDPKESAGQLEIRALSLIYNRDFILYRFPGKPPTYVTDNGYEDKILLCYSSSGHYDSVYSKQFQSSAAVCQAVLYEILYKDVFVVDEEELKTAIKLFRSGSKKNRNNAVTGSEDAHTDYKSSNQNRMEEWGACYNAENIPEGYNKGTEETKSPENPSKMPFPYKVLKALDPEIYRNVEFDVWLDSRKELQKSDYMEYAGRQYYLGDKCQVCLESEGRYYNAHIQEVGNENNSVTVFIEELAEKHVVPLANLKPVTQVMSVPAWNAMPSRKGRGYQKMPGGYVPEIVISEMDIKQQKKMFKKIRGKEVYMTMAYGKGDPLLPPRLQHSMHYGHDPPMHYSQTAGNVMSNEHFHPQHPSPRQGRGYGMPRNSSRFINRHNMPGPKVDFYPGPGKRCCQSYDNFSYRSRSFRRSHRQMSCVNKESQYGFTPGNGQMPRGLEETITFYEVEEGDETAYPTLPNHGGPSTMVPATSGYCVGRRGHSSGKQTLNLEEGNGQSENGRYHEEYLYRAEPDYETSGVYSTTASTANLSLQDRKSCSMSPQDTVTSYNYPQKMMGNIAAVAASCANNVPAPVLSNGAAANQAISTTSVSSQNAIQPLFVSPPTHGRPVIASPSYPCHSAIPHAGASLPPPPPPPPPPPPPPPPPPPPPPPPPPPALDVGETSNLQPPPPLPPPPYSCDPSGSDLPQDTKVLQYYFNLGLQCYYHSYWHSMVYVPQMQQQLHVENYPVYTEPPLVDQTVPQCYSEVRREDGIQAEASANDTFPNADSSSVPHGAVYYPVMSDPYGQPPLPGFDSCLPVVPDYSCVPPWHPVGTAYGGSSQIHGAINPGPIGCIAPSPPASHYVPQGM
Procedure, shortened: (§1)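 Labelling with Biotin-Ahx-Ub-VS (0.5 µM final, 1 h) followed a 3 h triplicate treatment of HEK293T lysate (495 µg per sample, Tris/CHAPS/IGEPAL buffer with protease inhibitors) with fragment at 200 µM or vehicle. Labelled DUBs were NeutrAvidin-enriched, digested with LysC and trypsin, and run by diaPASEF LC-MS/MS. The values, average log2 fragment/vehicle ratios by unpaired t-test, come from global-median-normalised Spectronaut label-free quantities. Proteins with ≥2 unique peptides were used.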

[2] = target: ATXN3 (UniProt P54252)
Sequence of ATXN3 (P54252 whole entry): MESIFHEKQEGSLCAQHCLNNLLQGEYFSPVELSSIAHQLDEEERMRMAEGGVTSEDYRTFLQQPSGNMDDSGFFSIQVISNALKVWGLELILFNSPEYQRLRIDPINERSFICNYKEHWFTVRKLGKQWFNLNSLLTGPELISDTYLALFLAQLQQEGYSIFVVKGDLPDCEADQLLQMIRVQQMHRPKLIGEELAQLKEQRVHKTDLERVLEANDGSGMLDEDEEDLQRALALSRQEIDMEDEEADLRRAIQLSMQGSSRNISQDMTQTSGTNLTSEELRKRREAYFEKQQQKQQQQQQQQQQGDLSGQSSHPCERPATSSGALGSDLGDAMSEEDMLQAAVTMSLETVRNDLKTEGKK
Procedure, shortened: as §1

[3] = target: T2, BAP1 (UniProt Q92560)
T2 sequence (whole entry): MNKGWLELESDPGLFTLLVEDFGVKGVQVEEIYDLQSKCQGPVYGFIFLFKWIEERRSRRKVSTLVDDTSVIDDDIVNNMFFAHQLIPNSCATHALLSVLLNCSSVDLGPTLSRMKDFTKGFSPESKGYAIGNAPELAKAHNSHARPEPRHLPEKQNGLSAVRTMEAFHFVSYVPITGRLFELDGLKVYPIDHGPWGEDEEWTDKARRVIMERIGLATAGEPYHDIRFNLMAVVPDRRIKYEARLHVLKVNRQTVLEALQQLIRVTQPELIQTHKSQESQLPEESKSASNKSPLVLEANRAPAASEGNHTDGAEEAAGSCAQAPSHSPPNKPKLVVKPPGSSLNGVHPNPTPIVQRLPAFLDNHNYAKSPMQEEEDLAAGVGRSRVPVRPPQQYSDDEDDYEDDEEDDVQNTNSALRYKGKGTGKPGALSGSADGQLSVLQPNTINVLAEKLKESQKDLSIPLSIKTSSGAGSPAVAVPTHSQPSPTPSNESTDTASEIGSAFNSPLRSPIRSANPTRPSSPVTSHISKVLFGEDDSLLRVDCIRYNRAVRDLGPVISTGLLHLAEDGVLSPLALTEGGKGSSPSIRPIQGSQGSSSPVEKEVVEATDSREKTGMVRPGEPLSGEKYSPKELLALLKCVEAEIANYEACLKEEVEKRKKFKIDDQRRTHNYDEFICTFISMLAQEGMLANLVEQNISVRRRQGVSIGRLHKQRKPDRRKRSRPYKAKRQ
Procedure, shortened: as §1

[4] = target: EIF3F (UniProt O00303)
Sequence of EIF3F (O00303 whole entry): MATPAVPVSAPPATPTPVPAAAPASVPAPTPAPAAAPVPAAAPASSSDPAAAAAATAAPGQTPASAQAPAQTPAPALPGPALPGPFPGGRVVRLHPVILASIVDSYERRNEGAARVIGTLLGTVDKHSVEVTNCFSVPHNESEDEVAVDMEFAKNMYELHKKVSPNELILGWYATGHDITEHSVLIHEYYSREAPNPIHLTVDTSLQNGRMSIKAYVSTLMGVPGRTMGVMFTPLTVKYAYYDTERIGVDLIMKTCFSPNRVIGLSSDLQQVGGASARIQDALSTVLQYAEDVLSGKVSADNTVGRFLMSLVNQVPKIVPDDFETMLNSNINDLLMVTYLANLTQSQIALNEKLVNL
Procedure, shortened: as §1

[5] = target: EIF3H (UniProt O15372)
Sequence of EIF3H (O15372 whole entry): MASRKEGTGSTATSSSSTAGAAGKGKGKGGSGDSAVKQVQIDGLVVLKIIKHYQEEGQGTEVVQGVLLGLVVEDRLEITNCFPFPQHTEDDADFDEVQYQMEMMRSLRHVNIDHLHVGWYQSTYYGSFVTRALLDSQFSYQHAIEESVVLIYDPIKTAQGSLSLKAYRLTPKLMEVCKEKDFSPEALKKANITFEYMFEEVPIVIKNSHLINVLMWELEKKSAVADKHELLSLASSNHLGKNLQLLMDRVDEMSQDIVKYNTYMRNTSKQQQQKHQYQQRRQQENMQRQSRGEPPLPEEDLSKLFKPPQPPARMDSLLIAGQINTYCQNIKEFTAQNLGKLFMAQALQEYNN
Procedure, shortened: as §1

[6] = target: T3, FAM105A (UniProt Q9NUU6)
T3 sequence (whole entry): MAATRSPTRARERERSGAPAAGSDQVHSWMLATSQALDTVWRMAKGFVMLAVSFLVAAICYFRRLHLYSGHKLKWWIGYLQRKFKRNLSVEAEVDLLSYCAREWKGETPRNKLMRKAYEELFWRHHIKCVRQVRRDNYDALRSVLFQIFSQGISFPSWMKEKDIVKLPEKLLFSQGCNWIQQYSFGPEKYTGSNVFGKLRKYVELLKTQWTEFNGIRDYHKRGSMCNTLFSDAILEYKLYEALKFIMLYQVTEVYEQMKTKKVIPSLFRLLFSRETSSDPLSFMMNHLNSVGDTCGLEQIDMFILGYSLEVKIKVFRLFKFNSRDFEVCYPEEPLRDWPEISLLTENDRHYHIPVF
Procedure, shortened: as §1

[7] = target: OTUB1 (UniProt Q96FW1)
Sequence of OTUB1 (Q96FW1 whole entry): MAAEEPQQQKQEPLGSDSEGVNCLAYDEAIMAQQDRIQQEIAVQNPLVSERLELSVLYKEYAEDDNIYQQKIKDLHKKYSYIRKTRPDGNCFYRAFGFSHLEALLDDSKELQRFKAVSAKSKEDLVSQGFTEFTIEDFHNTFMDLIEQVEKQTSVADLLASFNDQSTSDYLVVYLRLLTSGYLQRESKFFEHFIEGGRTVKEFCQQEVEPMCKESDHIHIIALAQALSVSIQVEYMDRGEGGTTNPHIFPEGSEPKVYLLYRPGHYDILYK
Procedure, shortened: as §1

[8] = target: T4, OTUD4 (UniProt Q01804)
T4 sequence (whole entry): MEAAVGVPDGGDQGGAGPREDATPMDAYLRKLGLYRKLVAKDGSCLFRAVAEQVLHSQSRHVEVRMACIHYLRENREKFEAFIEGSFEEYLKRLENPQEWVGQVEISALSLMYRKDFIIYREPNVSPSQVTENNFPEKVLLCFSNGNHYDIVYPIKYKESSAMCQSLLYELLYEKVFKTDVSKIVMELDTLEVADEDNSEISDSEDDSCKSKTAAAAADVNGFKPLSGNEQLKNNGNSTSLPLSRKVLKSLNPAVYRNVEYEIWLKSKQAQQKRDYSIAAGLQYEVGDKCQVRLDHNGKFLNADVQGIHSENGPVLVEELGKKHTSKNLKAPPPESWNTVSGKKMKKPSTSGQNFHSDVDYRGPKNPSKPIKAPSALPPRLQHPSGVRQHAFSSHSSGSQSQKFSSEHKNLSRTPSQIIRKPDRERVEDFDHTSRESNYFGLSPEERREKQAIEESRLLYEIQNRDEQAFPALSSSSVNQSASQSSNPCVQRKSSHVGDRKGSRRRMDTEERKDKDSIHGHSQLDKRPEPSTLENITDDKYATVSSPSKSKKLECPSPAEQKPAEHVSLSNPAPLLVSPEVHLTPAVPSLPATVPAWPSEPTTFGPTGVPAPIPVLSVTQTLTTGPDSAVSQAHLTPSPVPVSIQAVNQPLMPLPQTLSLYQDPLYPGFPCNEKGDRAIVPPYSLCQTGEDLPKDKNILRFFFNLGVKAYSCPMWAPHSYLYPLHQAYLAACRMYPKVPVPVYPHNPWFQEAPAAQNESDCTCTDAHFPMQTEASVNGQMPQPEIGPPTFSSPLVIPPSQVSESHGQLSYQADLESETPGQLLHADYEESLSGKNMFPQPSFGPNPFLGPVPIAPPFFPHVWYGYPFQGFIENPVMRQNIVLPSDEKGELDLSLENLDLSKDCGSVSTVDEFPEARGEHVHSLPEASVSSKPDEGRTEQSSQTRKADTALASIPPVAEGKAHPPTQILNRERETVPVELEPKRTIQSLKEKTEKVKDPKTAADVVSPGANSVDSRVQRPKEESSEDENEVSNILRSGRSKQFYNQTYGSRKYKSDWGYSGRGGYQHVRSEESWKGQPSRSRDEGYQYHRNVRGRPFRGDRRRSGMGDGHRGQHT
Procedure, shortened: as §1

[9] = target: T5, OTUD5 (UniProt Q96G74)
T5 sequence (whole entry): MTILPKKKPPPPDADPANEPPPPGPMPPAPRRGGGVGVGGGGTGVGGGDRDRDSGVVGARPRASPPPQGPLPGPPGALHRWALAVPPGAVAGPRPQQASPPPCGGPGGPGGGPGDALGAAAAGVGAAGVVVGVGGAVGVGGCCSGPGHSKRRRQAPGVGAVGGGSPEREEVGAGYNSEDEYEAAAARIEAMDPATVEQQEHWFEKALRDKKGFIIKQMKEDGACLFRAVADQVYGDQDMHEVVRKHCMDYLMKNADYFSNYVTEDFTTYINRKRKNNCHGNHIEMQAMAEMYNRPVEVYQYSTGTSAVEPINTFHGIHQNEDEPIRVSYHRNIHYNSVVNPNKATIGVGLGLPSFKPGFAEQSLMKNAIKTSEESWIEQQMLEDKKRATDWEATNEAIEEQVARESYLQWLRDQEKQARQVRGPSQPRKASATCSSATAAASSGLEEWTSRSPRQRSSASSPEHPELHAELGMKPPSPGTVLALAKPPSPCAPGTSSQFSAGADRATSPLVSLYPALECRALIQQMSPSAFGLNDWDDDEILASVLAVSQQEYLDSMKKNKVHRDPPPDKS
Procedure, shortened: as §1

Measured: log2 ratio of Biotin-Ahx-Ub-VS probe labelling

O=C(CCl)N1CCC(=C(F)CO)C1
inactive: [1] -0.0371 | [2] -0.106 | [3] -0.015 | [4] -0.0747 | [5] -0.169 | [6] -0.0583 | [7] -0.0358 | [8] 0.198 | [9] -0.126
